Shown are actives, neighbours in structure and some others; about 7.3% of the full set was active somewhere.
Rab9 prom act: qHTS Assay for Rab9 Promoter Activators | Huh7 Rab9 promoter-luciferase reporter, luminescence, 24 h | Potency, µM (top dose mostly 9.22 µM), for inactives: at the top dose activation, negative = inhibition, hits mostly activators | hit rate 2.8% among 320,000; note: % of control where 0% means no effect; nearly all actives have a fitted effect of over 60% in size
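Luciferase signal after 10 min detection reagent at ambient indicates Rab9 promoter upregulation; stably transfected Huh7 cells were treated 24 h with compound in DMSO at 37 °C, 5% CO2.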
KinaseGlo FLuc: Counterscreen for Luciferase (Kinase-Glo TM) Inhibition. Luciferin 4-monooxygenase (Photuris pensylvanica), Q27757. Kinase-Glo luciferase, ATP luminescence, 8 min. Potency, µM (top dose mostly 38.3 µM), for the others: at the highest dose activity change, negative = inhibition, usual class: inhibitors. hit rate 0.28% among 200,000; note: % is set by controls: 0 for no effect and ±100 for the full control effect; nearly all actives have a fitted effect of over 60% in size
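Compounds were added to a substrate mix at pH 7.2 (50 mM imidazole, 10 uM ATP, within the enzyme's linear range), followed by Kinase-Glo detection reagent; luminescence was measured after 8 minutes at ambient temperature.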
SMN2 splice enh: qHTS Assay for Enhancers of SMN2 Splice Variant Expression. HEK293 SMN2-luciferase splicing reporter, luminescence, 30-36 h. Potency, µM (titrated, usually from 46.1 µM), without a hit: top-dose activity change, positive = activation, hits mostly activators. hit rate 2.8% among 210,000. AID 1458, 2008; note: % of control where 0% means no effect; nearly all actives have a fitted effect of over 55% in size
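HEK293 cells carry an SMN2 minigene-luciferase reporter in which exon 7 inclusion puts luciferase in frame. Cells were seeded at 2000 cells/well, attached for 10-12 hours, then exposed to compounds for 30-36 hours at 37C before ONE-Glo luminescence.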
NPC1 promoter act: qHTS Assay for NPC1 Promoter Activators. Huh7 NPC1 promoter luciferase reporter, 24 h. hit rate 2.4% among 320,000. AID 485313, 2010. Potency, µM (highest dose often 9.22 µM), inactives show top-dose activation, hits mostly activators; note: % of control where 0% means no effect; nearly all actives have a fitted effect of over 60% in size
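In 1536-well qHTS, Huh7 cells harboring an NPC1 promoter–luciferase construct received compound for 24 h; activation was quantified by luminescence following luciferase reagent addition.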
ELG1 genotox: qHTS screen for small molecules that induce genotoxicity in human embryonic kidney (HEK293T) cells expressing luciferase-tagged ELG1; hit rate 1.3% among 330,000; AID 504466, 2011; Potency, µM (top dose mostly 46 µM), for inactives: top-dose activity change, positive = activation, most hits filed as activators; HEK293T ELG1-luciferase reporter, luminescence, 16 h; note: % of control where 0% means no effect; nearly all actives have a fitted effect of over 60% in size
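HEK293T cells expressing luciferase-tagged ELG1 were treated with compound or DMSO for 16 hr at 37°C. Luciferase activity was then read after 30 min with ONE-Glo at room temperature; rising signal flags genetic stress.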
FLuc counter: qHTS profiling assay for firefly luciferase inhibitor/activator using purifed enzyme and Km concentrations of substrates (counterscreen for miR-21 project); purified FLuc, Km substrates, luminescence inhibition; Potency, µM (top dose mostly 57.5 µM), for the others: top-dose activity change, negative = inhibition, actives largely listed as inhibitors; hit rate 6.9% among 360,000; AID 588342, 2011;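 note: plate controls were vehicle for no effect and reference inhibitor for full effect; nearly all actives have a fitted effect of over 55% in size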
Target sequence (P08659 whole entry, looked up): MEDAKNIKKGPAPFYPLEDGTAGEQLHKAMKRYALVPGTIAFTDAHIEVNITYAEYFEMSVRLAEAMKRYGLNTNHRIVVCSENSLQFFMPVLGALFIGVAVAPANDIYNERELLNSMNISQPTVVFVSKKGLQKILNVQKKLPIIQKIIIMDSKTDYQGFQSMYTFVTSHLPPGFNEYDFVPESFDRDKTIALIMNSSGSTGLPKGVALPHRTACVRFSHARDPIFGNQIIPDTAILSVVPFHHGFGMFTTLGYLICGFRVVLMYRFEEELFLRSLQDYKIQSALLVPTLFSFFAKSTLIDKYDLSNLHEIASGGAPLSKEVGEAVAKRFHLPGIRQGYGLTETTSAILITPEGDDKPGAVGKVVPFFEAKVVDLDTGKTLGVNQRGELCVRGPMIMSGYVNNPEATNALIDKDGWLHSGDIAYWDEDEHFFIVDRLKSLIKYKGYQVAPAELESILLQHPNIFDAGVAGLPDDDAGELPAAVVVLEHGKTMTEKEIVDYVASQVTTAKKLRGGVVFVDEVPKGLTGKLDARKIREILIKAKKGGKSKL
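Biochemical qHTS of compounds, final roughly 60 µM downward over six points, against 10 nM purified firefly luciferase using Km concentrations of substrates (10 uM D-luciferin, 10 uM ATP) in Tris acetate pH 7.5 buffer; luminescence output.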
* = called active by the depositor; u = inconclusive; x = no result given. Calls come from the whole dose curve; as a rule, active = well fitted curve in the direction sought with a large enough effect; inconclusive = small, poorly fitted or top-dose-only effect, or another doubt; inactive = no such curve, though single readings can be large; an effect the other way counts as inactive or inconclusive. Potency is the fitted concentration of half-maximal effect.

SMILES	Rab9 prom act	KinaseGlo FLuc	SMN2 splice enh	NPC1 promoter act	ELG1 genotox	FLuc counter
COc1ccc(Cl)cc1C(=O)NCC(c1ccc(N(C)C)cc1)N1CCCC1 (configuration not stated)	x	x	x	x	x	-1%
COC(=O)C1=C(C)NC(C)=C(C(=O)OC)C1c1ccc2ccccc2n1	-1%	-2%	2%	-3%	10%	3%
Cc1ccc(Cl)cc1-n1c(CCC(=O)O)ccc1-c1cccs1	x	x	-5%	x	x	u
O=C(Nc1ccc2ccccc2c1)c1cc(F)c(F)cc1Cl	u	x	x	2µM*	u	3.4µM*
COc1ccc(/C=C/C(=O)Nc2ccc(Cl)cc2Cl)cc1	x	x	3%	x	x	-9%
COc1ccc(CCC(=O)Nc2sccc2C#N)cc1	2µM*	-15%	16µM*	4µM*	6.5µM*	17µM*
COc1ccc(-c2cc(C(=O)NCC3CCCO3)c3cc(C)ccc3n2)cc1 (configuration not stated)	21%	-2%	u	16%	3%	2.1µM*
Nc1nc(-c2ccc(Oc3ccccc3)cc2)cs1	u	x	x	u	u	13µM*
O=C(O)CCC/C=C\C[C@@H]1C(/C=C/[C@@H](O)COc2cccc(C(F)(F)F)c2)[C@@H](O)C[C@@H]1O (some centres not stated)	x	x	3%	x	x	x
Cc1ccc2c(CN3CCC(C)CC3)cc(=O)oc2c1	1.8µM*	-3%	14µM*	3.5µM*	4.6µM*	7.6µM*
S=c1nc2ccccc2c2nc(-c3ccccc3Cl)[nH]n12	27%	x	x	16%	-4%	u
Cc1ccc(C)c(Cn2c(=O)n(CCCCC(=O)NCc3ccc4c(c3)OCO4)c(=O)c3ccccc32)c1	x	x	-3%	x	x	-1%
CCOc1ccc(OCc2ccc(C(=O)Nc3cc(OC)c(OC)c(OC)c3)o2)cc1	x	x	-14%	x	x	-14%
O=C1NN(c2ccccc2)C(=O)/C1=C/c1ccc(-c2ccc(Cl)c(C(=O)O)c2)o1	-3%	-3%	11%	-2%	-1%	u
O=C(O)/C=C\C(=O)NNC(=O)c1cc(-c2ccccc2)n[nH]1	3%	x	x	-1%	-1%	11µM*
COC(=O)c1sccc1S(=O)(=O)N(CC(=O)NCc1ccc(C)cc1)c1ccccc1	x	x	x	x	x	-8%
Cc1cccc(C(=O)Nc2ccc3c(c2)ncn3C)c1	1.3µM*	x	x	1.6µM*	u	9.5µM*
N/C(=N\OC(=O)COc1ccc2ccccc2c1)c1ccncc1	2%	-2%	x	-4%	-3%	u
COc1ccccc1-c1nnc(SCC(=O)Nc2ccc(N3CCOCC3)cc2)n1C	14%	x	x	8%	21%	19µM*
O=C(Nc1ccc(N2CCCCC2)cc1)c1cncc(Br)c1	u	-8%	u	3.5µM*	4%	6µM*
Cc1ccc(NC(=O)CCCn2c(=O)c3cccn3c3cccnc32)c(C)c1	x	x	x	x	x	-1%
N/C(=N\OC(=O)CCC1CCCC1)c1ccc(Br)cc1	10%	x	x	10%	17%	u
CC(=O)N1CCc2c(sc3c2c(=O)n(-c2cccc(Cl)c2)c(=O)n3Cc2ccc(F)cc2Cl)C1	x	x	x	x	x	6%
COc1ccc(-c2nc(-c3ccccc3)oc2Nc2ccccc2C)cc1	x	1%	8%	x	x	x
COc1ccc2cc(-c3ccsc3)ncc2c1	-1%	x	x	u	u	1.9µM*
